# Test results from PubChem BioAssay (Tox21).
# Values without a mark were called inactive. Inconclusive results are not listed. A call without a number means that no potency is given here. The source made the active and inactive calls. Unless noted, calls follow the shape of the full dose curve.
# Assays:
# [1] = Nuclear factor erythroid 2-related factor 2/antioxidant responsive element (Nrf2/ARE) small molecule agonists: qHTS cell viability counter screen in human keratinocytes (AID 1919968; active = well fitted curve in the direction sought with a large enough effect in the repeat runs; an effect the other way counts as inactive or inconclusive; also: nearly all actives have a fitted effect of over 55% in size)
# Outline: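 KeratinoSens HaCaT cells, 1,500/well, preincubated 5 h, then exposed to compounds in DMSO for 23 h at 37 C/5% CO2. Viability read as CellTiter-Fluor fluorescence after 1 h, in the same wells as the ARE-luciferase read.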
# [2] = Nuclear factor erythroid 2-related factor 2/antioxidant responsive element (Nrf2/ARE) small molecule agonists: luciferase reporter gene qHTS assay in human keratinocytes (AID 1919969); also: nearly all actives have a fitted effect of over 35% in size; also: potency is read from the fitted curve at half-maximal effect
# [3] = biological target: Gonadotropin-releasing hormone receptor (Homo sapiens) (UniProt P30968); experiment: Human gonadotropin-releasing hormone receptor (GnRHR) small molecule agonists, calcium flux assay in GnRHR-HEK293 cells (AID 1920063); also: nearly all actives have a fitted effect of over 35% in size
# Chain of Gonadotropin-releasing hormone receptor (Homo sapiens) (P30968 whole entry, looked up): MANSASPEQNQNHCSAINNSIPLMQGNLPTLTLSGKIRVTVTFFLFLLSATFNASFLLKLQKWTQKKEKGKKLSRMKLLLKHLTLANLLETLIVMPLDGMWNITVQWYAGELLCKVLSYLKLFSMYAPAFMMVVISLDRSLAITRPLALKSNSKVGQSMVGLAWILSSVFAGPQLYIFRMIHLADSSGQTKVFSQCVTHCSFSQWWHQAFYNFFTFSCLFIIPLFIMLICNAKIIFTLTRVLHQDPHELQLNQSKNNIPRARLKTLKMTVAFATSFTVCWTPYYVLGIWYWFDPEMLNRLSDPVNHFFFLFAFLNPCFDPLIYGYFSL
# Outline: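 HEK293 cells stably expressing human GnRHR were dye-loaded for 1 h at 37 C. Compound was added in agonist mode and fluorescence (Ex/Em 480/540) recorded kinetically for 3 min. Fifteen concentrations, triplicates.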
# [4] = biological target: KiSS-1 receptor (Homo sapiens) (UniProt Q969F8); experiment: Human kisspeptin (KISS1R) small molecule agonists, calcium flux assay in KISS1R-HEK293 cells (AID 1920064; active = well fitted curve in the direction sought with a large enough effect in the repeat runs; an effect the other way counts as inactive or inconclusive)
# Chain of KiSS-1 receptor (Homo sapiens) (Q969F8 whole entry, looked up): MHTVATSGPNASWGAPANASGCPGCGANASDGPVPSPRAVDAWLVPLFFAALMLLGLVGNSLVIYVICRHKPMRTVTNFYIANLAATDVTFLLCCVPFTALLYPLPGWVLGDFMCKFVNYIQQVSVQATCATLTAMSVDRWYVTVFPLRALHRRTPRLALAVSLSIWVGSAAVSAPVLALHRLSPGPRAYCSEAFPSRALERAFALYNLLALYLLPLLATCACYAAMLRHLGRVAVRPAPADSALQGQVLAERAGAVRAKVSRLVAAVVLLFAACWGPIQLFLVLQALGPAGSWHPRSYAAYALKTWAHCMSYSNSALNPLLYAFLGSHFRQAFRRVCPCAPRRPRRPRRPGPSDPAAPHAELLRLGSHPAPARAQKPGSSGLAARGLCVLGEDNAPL
# Outline: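 HEK293 cells stably expressing human KISS1R were loaded with calcium dye for 1 h at 37 C, then given compound; fluorescence (Ex/Em 480/540) was read kinetically for 3 min. Fifteen concentrations, triplicate.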
# [5] = G protein-coupled receptor (GPCR) small molecule agonists, calcium flux assay: HEK293 wild type cell line counter screen (AID 1920065)
# Outline: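 Wild-type HEK293 cells plated 18 h, loaded with calcium dye 1 h at 37 C, then compounds added in agonist mode (ATP as positive control). Kinetic fluorescence Ex/Em 480/540 recorded 3 min at 1 sec intervals; 15 concentrations, triplicate.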
# [6] = p53 small molecule agonists, cell-based qHTS assay with rat liver microsomes (AID 1963578)
# Outline: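 Agonist mode in p53RE-bla reporter cells, with compounds co-incubated 16 h at 37 C alongside 0.5 mg/mL rat liver microsomes and 0.5 mg/mL NADPH (final), followed by a 2 h LiveBLAzer detection step.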
# [7] = p53 small molecule agonists, cell-based qHTS assay with human liver microsomes: qHTS cell viability counter screen (AID 1963579); also: nearly all actives have a fitted effect of over 45% in size
# Outline: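 Metabolically activated exposure: compounds, human liver microsomes and NADPH (0.5 mg/mL final apiece) were added to p53RE-bla cells seeded 5 h earlier, left 16 h at 37 C, and then assessed for viability by CellTiter-Glo luminescence.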
# [8] = p53 small molecule agonists, cell-based qHTS assay with rat liver microsomes: qHTS cell viability counter screen (AID 1963580); also: nearly all actives have a fitted effect of over 45% in size
# Outline: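 p53RE-bla HCT-116 cells were exposed 16 h at 37 C to compounds with rat liver microsomes (0.5 mg/mL) and NADPH (0.5 mg/mL). Viability was measured in the same wells as ATP content by CellTiter-Glo luminescence.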
# [9] = biological target: 5-hydroxytryptamine receptor 2A (Homo sapiens) (UniProt P28223); experiment: 5-hydroxytryptamine receptor 2A (HTR2A) small molecule antagonists, cell-based qHTS assay (AID 1963586); also: nearly all actives have a fitted effect of over 45% in size
# Chain of 5-hydroxytryptamine receptor 2A (Homo sapiens) (P28223 whole entry, looked up): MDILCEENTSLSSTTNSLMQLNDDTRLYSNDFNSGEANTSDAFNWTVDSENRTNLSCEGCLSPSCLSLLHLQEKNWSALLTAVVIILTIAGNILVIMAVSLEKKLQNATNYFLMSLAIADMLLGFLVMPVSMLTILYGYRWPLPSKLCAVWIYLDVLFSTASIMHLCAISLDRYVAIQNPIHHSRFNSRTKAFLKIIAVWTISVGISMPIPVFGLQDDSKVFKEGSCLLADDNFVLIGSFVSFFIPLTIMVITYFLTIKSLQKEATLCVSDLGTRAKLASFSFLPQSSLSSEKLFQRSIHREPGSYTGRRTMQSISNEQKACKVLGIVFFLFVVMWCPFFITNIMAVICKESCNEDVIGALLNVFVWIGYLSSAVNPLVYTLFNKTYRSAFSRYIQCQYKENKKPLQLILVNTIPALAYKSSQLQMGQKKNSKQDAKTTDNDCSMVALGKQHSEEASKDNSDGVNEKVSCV
# Outline: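 Antagonist-mode intracellular calcium assay: DOI (4 nM) added after 5 min compound pre-incubation at room temperature to dye-loaded HTR2A-CHO cells. Fluorescence followed for 3 min, sampled every second.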
# [10] = biological target: 5-hydroxytryptamine receptor 2A (Homo sapiens) (UniProt P28223); experiment: 5-hydroxytryptamine receptor 2A (HTR2A) small molecule agonists, cell-based qHTS assay (AID 1963587); also: nearly all actives have a fitted effect of over 30% in size
# Outline: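 CHO cells stably expressing human HTR2A, plated 18 h, loaded with calcium dye 1 h at 37 C. Agonist mode: compounds added and intracellular calcium fluorescence recorded kinetically for 2 min at 1 sec intervals.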
# [11] = biological target: Muscarinic acetylcholine receptor M1 (Homo sapiens) (UniProt P11229); experiment: Cholinergic receptor muscarinic 1 (CHRM1) small molecule antagonists, cell-based qHTS assay (AID 1963588); also: nearly all actives have a fitted effect of over 40% in size
# Chain of Muscarinic acetylcholine receptor M1 (Homo sapiens) (P11229 whole entry, looked up): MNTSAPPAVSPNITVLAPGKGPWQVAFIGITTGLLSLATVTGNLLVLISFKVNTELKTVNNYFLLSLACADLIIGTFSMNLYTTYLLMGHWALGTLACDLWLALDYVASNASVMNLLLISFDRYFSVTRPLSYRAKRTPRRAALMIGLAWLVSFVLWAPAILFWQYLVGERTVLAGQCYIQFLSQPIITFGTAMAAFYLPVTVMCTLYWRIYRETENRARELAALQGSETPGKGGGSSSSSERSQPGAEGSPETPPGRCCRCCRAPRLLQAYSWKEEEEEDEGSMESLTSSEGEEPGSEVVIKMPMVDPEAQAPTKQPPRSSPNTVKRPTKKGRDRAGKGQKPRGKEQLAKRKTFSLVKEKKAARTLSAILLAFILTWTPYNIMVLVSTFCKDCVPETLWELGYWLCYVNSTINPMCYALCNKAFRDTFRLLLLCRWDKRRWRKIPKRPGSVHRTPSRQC
# Outline: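 CHRM1-CHO calcium-flux assay, antagonist mode. Cells were seeded 18 h, dye-loaded 1 h at 37 C and given compound for 5 min at RT, then acetylcholine was added at 50nM. FDSS fluorescence was read 3 min; 15 concentrations, three runs.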
# [12] = biological target: Muscarinic acetylcholine receptor M1 (Homo sapiens) (UniProt P11229); experiment: Cholinergic receptor muscarinic 1 (CHRM1) small molecule agonists, cell-based qHTS assay (AID 1963589); also: nearly all actives have a fitted effect of over 35% in size
# Outline: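 CHO cells stably expressing human CHRM1 were loaded with calcium dye for 1 h at 37 C, then compound was added in agonist mode. Intracellular calcium fluorescence was followed kinetically at 1 s intervals. Fifteen concentrations were tested in three independent runs.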
# [13] = biological target: Beta-2 adrenergic receptor (Homo sapiens) (UniProt P07550); experiment: Adrenergic beta2 receptor (ADRB2) small molecule antagonists, cell-based qHTS assay (AID 1963592); also: series mostly up to about 92 µM; nearly all actives have a fitted effect of over 50% in size
# Chain of Beta-2 adrenergic receptor (Homo sapiens) (P07550 whole entry, looked up): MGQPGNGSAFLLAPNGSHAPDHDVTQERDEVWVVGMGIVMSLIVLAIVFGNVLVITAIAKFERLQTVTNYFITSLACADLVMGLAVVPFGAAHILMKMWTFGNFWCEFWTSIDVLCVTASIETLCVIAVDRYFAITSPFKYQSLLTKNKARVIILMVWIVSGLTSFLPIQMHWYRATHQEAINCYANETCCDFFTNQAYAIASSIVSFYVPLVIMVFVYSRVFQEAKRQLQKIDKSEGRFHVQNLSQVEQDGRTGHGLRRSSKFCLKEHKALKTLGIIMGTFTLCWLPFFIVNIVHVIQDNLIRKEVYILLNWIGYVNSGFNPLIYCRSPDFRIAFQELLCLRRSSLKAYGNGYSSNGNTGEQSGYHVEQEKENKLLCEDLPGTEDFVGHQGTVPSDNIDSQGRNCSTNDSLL
# Outline: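 Cells (CHO, stable ADRB2 overexpression) incubated 18-20hr at 37C; compounds added from DMSO; agonist mix (1nM isoproterenol, 100uM IBMX, 25uM Ro-20-1724) added; 0.5hr RT; d2-cAMP and anti-cAMP-cryptate added; 1hr RT; 665/615 nm read.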
# [14] = biological target: D(2) dopamine receptor (Homo sapiens) (UniProt P14416); experiment: Dopamine D2 receptor (DRD2) small molecule agonists, cell-based qHTS assay (AID 1963594); also: nearly all actives have a fitted effect of over 35% in size
# Chain of D(2) dopamine receptor (Homo sapiens) (P14416 whole entry, looked up): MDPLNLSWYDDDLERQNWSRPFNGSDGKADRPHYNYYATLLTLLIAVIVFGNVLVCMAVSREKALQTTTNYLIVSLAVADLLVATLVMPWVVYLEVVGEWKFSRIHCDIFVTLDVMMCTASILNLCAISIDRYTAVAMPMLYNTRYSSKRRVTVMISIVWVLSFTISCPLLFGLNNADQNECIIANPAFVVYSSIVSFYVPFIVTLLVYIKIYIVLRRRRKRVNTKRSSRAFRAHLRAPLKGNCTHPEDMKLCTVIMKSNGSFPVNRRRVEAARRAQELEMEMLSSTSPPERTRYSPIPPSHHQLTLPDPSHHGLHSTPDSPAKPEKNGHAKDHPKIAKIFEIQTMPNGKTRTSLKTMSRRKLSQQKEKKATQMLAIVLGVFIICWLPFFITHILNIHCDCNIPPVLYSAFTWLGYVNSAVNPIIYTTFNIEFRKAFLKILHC
# Outline: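 HEK293 cells stably expressing human DRD2, pre-treated with PDE inhibitor Ro20-1724 (0.1 mM final) and compound 10 min at room temperature, then stimulated with NKH477 (200nM […]) for 30 min. cAMP read by HTRF (665/620 nm).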
# [15] = biological target: D(2) dopamine receptor (Homo sapiens) (UniProt P14416); experiment: Dopamine D2 receptor (DRD2) small molecule antagonists, cell-based qHTS assay (AID 1963595; active = well fitted inhibition curve with a large enough effect in the signal ratio in the repeat runs, with a control signal flat; the % refers to the signal ratio)
# Outline: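 Antagonism was scored as restored cAMP in HEK293-DRD2 cells. These cells were stimulated with 200 nM NKH477 and 12 nM quinpirole for 30 min at room temperature, in the presence of 0.1 mM Ro20-1724.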
# [16] = p53 small molecule agonists, cell-based qHTS assay: qHTS cell viability counter screen (AID 1963581); also: nearly all actives have a fitted effect of over 45% in size
# Outline: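 p53RE-bla HCT-116 cells, compounds added 5 h after plating and incubated 16 h at 37 C. Cytotoxicity measured in the same wells as intracellular ATP by CellTiter-Glo luminescence after 30 min at room temperature.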
# [17] = p53 small molecule agonists, cell-based qHTS assay (AID 1963582; active = well fitted activation curve with a large enough effect in the signal ratio in the repeat runs, not every such curve was filed as active; the % refers to the signal ratio)
# Outline: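 p53RE-bla reporter cells, compounds added in DMSO after 5 h plating, incubated 16 h at 37 C. Beta-lactamase read via 2 h room-temperature LiveBLAzer B/G FRET substrate, fluorescence intensity.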
# [18] = cAMP Responsive Elements (CRE) small molecule agonists, cell-based qHTS assay (AID 1963590)
# Outline: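 CRE-bla HEK 293T cells, 2,000/well in DMEM with 10% dialyzed FBS and 25 mM HEPES, pre-incubated 18 h at 37 C, then exposed to compound 3 h at 37 C. Beta-lactamase reporter read with LiveBLAzer B/G FRET substrate after 2 h at room temperature.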
# [19] = cAMP Responsive Elements (CRE) small molecule antagonists, cell-based qHTS assay (AID 1963591; active = well fitted inhibition curve with a large enough effect in the signal ratio in the repeat runs, not every such curve was filed as active; the % refers to the signal ratio)
# Outline: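 CRE-bla HEK293T cells plated 18 h, then given compound plus NKH477 at 0.25 uM final for 3 h at 37C. Beta-lactamase reporter read with LiveBLAzer B/G FRET substrate after 2 h at room temperature.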
smiles,measurement,setting,value
C=C/C(C)=C/C/C=C(\C)CCC=C(C)C,Potency,[1],inactive
same,Potency,[2],68.6 µM (active)
same,Potency,[3],inactive
same,outcome,[4],inactive
same,outcome,[5],inactive
same,Potency,[6],inactive
same,Potency,[7],inactive
same,Potency,[8],inactive
same,Potency,[9],inactive
same,Potency,[10],inactive
same,Potency,[11],inactive
same,Potency,[12],inactive
same,Potency,[13],inactive
same,Potency,[14],inactive
same,Potency,[15],inactive
COC(C)(OC)OC,Potency,[1],inactive
same,Potency,[2],inactive
same,Potency,[3],inactive
same,outcome,[4],inactive
same,outcome,[5],inactive
same,Potency,[6],inactive
same,Potency,[8],inactive
same,Potency,[16],inactive
same,Potency,[17],inactive
same,Potency,[9],inactive
same,Potency,[10],inactive
same,Potency,[11],inactive
same,Potency,[12],inactive
same,Potency,[18],inactive
same,Potency,[13],inactive
same,Potency,[14],inactive
same,Potency,[15],inactive
O=C1C(CCS(=O)c2ccccc2)C(=O)N(c2ccccc2)N1c1ccccc1 (stereo unspecified),Potency,[1],inactive
same,Potency,[2],inactive
same,Potency,[3],inactive
same,outcome,[4],inactive
same,outcome,[5],inactive
same,Potency,[6],inactive
same,Potency,[7],inactive
same,Potency,[17],inactive
same,Potency,[19],inactive
same,Potency,[13],inactive
same,Potency,[14],inactive
same,Potency,[15],inactive
CC(=O)NC(=O)c1ccccc1O,Potency,[1],inactive
same,Potency,[2],inactive
same,Potency,[3],inactive
same,outcome,[4],inactive
same,outcome,[5],inactive
same,Potency,[6],inactive
same,Potency,[8],inactive
same,Potency,[16],inactive
same,Potency,[17],inactive
same,Potency,[9],inactive
same,Potency,[10],inactive
same,Potency,[11],inactive
same,Potency,[12],inactive
same,Potency,[18],inactive
same,Potency,[19],inactive
same,Potency,[13],inactive
same,Potency,[15],inactive
COCCOC(=O)C1=C(C)NC(C)=C(C(=O)OC(C)C)C1c1cccc([N+](=O)[O-])c1 (stereo unspecified),Potency,[1],inactive
same,Potency,[2],inactive
same,Potency,[3],inactive
same,outcome,[4],inactive
same,outcome,[5],inactive
same,Potency,[6],inactive
same,Potency,[8],inactive
same,Potency,[16],inactive
same,Potency,[17],inactive
same,Potency,[13],inactive
same,Potency,[14],inactive
[O]=[Bi],"activity change, negative = cytotoxicity",[1],4.16% [at 8.39 µM]
same,"activity, positive = activation",[2],29.8% [at 8.39 µM]
same,activity change,[3],"0.29% [at 5.22 µM, hits give high values]"
same,activation,[4],0.437% [at 6.97 µM]
same,activation,[5],0.259% [at 5.23 µM]
same,activation,[6],0.191% [at 5.99 µM]
same,"activity change, negative = cytotoxicity",[7],-5.49% [at 5.99 µM]
same,activation,[17],6.59% [at 5.99 µM]
same,"activity, negative = inhibition",[9],2.38% [at 5.62 µM]
same,"activity, negative = inhibition",[11],3.36% [at 5.58 µM]
same,activation,[12],0.394% [at 6.97 µM]
same,activation,[18],-0.129% [at 8.39 µM]
same,"activity change, negative = inhibition",[19],-10.4% [at 8.39 µM]
same,"activity change, negative = inhibition",[13],6.45% [at 8.39 µM]
same,activation,[14],0.151% [at 8.39 µM]
same,"activity change, negative = inhibition",[15],-14.1% [at 8.38 µM]
CCCCCCC(O)CO (stereo unspecified),Potency,[1],inactive
same,Potency,[2],inactive
same,Potency,[3],inactive
same,outcome,[4],inactive
same,outcome,[5],inactive
same,Potency,[6],inactive
same,Potency,[7],inactive
same,Potency,[8],inactive
same,Potency,[17],inactive
same,Potency,[9],inactive
same,Potency,[10],inactive
same,Potency,[11],inactive
same,Potency,[12],inactive
same,Potency,[19],inactive
same,Potency,[13],inactive
same,Potency,[15],inactive
C1CC(COCC2CO2)CCC1COCC1CO1 (stereo unspecified),Potency,[1],inactive
same,Potency,[2],61.1 µM (active)
same,Potency,[3],inactive
same,outcome,[4],inactive
same,outcome,[5],inactive
same,Potency,[7],inactive
same,Potency,[8],inactive
same,Potency,[16],inactive
same,Potency,[9],inactive
same,Potency,[10],inactive
same,Potency,[11],inactive
same,Potency,[12],inactive
same,Potency,[13],inactive
same,Potency,[14],inactive
same,Potency,[15],inactive
Oc1ccc2c(c1)OCO2,Potency,[1],inactive
same,Potency,[2],inactive
same,Potency,[3],inactive
same,outcome,[4],inactive
same,outcome,[5],inactive
same,Potency,[6],inactive
same,Potency,[7],inactive
same,Potency,[8],inactive
same,Potency,[17],inactive
same,Potency,[10],inactive
same,Potency,[11],inactive
same,Potency,[12],inactive
same,Potency,[18],inactive
same,Potency,[19],inactive
same,Potency,[13],inactive
same,Potency,[14],inactive
same,Potency,[15],inactive
